This note sets out measurements from PubChem BioAssay.

Activity calls are given as the source filed them.

Assay [1] is described as follows: optical density shifts of acrAB sulA E. coli – strain DRC41, OD650, 48 h, E. coli filamentation inducer project, primary screen (AID 1152).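 Also: E. coli MC1000 strain DRC41 lacking acrAB efflux pump and sulA.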 The conditions noted are these: higher = more signal, called active from +8 up or from −8 down.
Assay [2] can be described thus: probe aLefty1 binding on compound microarray – biochemical, small-molecule microarray, 635/667 nm fluorescence, primary screen (AID 1153).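 Also: score merges spot fluorescence with signal-to-noise ratio from the scanned slide images.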 The settings on record: higher = more signal.
Assay [3] is described as follows: plasmodial surface anion channel blockers, osmotic lysis – cell-based, P. falciparum Indochina, OD700, 1 h, primary screen (AID 1154). The settings on record: P. falciparum Indochina infected RBC osmotic lysis, higher = more signal, called active from +8 up or from −8 down.
A short description of assay [4]: plasmodial surface anion channel blockers, osmotic lysis – cell-based, P. falciparum Indochina, OD700, 2 h, primary screen (AID 1155).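 Also: lysis reports solute entry through the parasite surface anion channel PSAC.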 The conditions noted are these: P. falciparum Indochina infected erythrocytes, higher = more signal, called active from +8 up or from −8 down.
Assay [5] in a line: changes in parasitized red cell lysis, either direction – P. falciparum Indochina, OD700, 3 h, PSAC antagonist project, primary screen (AID 1156). The conditions noted are these: P. falciparum-infected erythrocytes, osmotic lysis, higher = more signal, called active from +8 up or from −8 down.
Assay [6] in a line: plasmodial surface anion channel blockers, osmotic lysis – cell-based, P. falciparum Indochina, OD700, 18 h, primary screen (AID 1157). The conditions noted are these: P. falciparum Indochina infected erythrocytes, osmotic lysis OD700, 18 h; higher = more signal, called active from +8 up or from −8 down.
Assay [7] can be described thus: S6 kinase pathway phospho-S6 level changes – cell-based, A549, cytoblot, luminescence, serum-stimulated, primary screen (AID 1158).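 Also: serum-stimulated A549 lung adenocarcinoma cells; signal is phosphorylated S6 detected by cytoblot immunostaining with HRP secondary.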 The settings on record: 5 h, higher = more signal.
Assay [8] concerns the target NADPH oxidase 2 (Homo sapiens) (UniProt P04839). The assay is described as follows: compounds shifting NOX2 Amplex Red fluorescence – cell-based, HEK293-NOX2, PMA-stimulated, NOX inhibitor project, primary screen (AID 1159). Also: test concentration not given here. The conditions noted are these: 45 min, higher = more signal, called active from +8 up or from −8 down.
In assay [9] the target is NADPH oxidase 4 (Homo sapiens) (UniProt Q9NPH5). The assay is described as follows: compounds shifting NOX4 Amplex Red fluorescence – cell-based, HEK293-NOX4, tetracycline-induced, NOX inhibitor project, primary screen (AID 1160). The conditions noted are these: HEK293-NOX4, Amplex Red H2O2 fluorescence, 45 min; higher = more signal, called active from +8 up or from −8 down.
Sequence of NADPH oxidase 4 (Homo sapiens) (Q9NPH5 whole entry, looked up): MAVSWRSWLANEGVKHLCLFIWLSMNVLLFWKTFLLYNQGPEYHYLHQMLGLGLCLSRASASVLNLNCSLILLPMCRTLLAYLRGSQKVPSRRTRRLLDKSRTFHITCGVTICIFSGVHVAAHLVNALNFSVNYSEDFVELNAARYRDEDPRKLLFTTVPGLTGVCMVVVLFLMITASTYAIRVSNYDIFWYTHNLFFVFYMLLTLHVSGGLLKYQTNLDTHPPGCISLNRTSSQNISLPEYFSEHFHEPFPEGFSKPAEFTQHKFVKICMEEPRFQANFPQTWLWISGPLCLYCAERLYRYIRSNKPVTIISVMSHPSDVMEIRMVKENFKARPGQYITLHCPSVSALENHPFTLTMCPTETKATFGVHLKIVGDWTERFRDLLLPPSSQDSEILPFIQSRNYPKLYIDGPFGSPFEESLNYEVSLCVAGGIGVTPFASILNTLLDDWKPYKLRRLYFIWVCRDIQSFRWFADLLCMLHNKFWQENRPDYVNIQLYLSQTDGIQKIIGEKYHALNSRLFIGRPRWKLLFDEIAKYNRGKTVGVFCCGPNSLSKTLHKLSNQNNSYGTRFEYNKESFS

Assay [10] has as its target NADPH oxidase 5 (Homo sapiens) (UniProt Q96PH1). The assay is described as follows: compounds shifting NOX5 Amplex Red fluorescence – cell-based, HEK293-NOX5, NOX inhibitor project, primary screen (AID 1161). The settings on record: HEK293-NOX5, ionomycin, 45 min, higher = more signal.

Sequence of NADPH oxidase 5 (Homo sapiens) (Q96PH1 whole entry, looked up): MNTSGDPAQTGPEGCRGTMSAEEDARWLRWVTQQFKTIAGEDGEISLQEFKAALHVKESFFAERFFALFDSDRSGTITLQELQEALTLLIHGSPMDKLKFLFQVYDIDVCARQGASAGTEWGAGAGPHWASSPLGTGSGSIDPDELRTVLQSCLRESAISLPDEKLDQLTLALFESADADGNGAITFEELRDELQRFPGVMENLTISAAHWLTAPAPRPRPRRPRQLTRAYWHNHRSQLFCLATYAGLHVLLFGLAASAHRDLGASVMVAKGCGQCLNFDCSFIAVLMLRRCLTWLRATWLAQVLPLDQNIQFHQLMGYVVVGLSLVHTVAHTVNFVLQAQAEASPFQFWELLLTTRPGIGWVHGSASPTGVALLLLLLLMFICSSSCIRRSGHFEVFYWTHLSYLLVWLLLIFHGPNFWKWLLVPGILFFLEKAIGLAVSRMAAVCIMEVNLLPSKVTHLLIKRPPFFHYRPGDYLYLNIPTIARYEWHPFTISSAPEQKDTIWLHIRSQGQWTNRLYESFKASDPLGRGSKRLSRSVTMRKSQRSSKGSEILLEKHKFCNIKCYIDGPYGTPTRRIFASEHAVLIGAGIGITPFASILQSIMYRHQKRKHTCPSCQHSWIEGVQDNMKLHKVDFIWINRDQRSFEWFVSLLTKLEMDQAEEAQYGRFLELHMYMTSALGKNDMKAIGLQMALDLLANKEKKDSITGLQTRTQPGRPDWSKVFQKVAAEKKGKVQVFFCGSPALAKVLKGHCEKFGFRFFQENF
Sequence of NADPH oxidase 2 (Homo sapiens) (P04839 whole entry, looked up): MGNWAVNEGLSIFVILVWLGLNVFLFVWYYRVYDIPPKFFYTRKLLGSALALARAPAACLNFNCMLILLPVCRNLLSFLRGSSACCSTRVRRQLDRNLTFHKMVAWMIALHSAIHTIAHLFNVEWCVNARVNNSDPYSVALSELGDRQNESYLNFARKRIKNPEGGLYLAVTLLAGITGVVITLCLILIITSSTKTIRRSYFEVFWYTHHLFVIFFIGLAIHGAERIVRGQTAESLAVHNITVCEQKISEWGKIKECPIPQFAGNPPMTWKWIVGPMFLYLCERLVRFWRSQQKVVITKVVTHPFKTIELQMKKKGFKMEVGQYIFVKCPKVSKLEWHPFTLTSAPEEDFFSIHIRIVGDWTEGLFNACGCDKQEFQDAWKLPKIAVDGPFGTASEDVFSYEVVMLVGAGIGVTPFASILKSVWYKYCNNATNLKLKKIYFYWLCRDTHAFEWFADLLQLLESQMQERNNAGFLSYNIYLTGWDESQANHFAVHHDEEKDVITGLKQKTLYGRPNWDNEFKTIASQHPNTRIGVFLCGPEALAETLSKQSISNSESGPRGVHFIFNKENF

As to `CC1CC/C=C\[C@H]2OC34C=CCN(Cn5nnc6ccccc65)C(=O)[C@H]3N(CCCO)C(=O)[C@@H]4C2C(=O)O1` (stereo not given in full), the z-score was 1.29 (inactive) in assay [1]; 0.935 (inactive) in assay [3]; 0.563 (inactive) in [4]; -0.264 (inactive) in assay [5]; 0.554 (inactive) in assay [6]; 0.114 in assay [7]. The z-score was 0.923 (inactive) in assay [8], -1.82 (inactive) in assay [9] and 1.4 in assay [10]. The composite z-score in assay [2] was determined as 0.0445.
Consider `C=CCNC(=O)[C@H]1[C@@H]2C(=O)O[C@@H](c3ccccc3)[C@@H](c3ccccc3)N2[C@@H](c2ccc(OCCO)cc2)[C@]12C(=O)N(C(=O)OCCOC)c1ccc(C#CC3(O)CCCCCC3)cc12`, for which the z-score in assay [1] was 0.838 (inactive); in assay [3] it was 1.92 (inactive); in assay [4], 0.742 (inactive); in assay [5], 0.0102 (inactive); in [6], 0.509 (inactive); in [7] it was 0.0127. In addition, the z-score is 1.56 (inactive) in assay [8], 0.972 (inactive) in assay [9] and 1.02 in assay [10]. In addition, in assay [2], the composite z-score is 0.658.
Turning to `COCC1=C([C@H](O)CCc2ccccc2)[C@H](CO)[C@@H]2C(=O)N(Cc3ccccc3)C(=O)[C@@H]2C1`, the z-score in [1] was 1.72 (inactive); in [3], 15.3 (active); in [4] it was 2.04 (inactive); in assay [5], 0.23 (inactive); in assay [6] it was 0.477 (inactive); in assay [7] it was 0.24. In addition, the z-score in [8] is -0.543 (inactive); in assay [9], 0.21 (inactive); in [10], -0.0312. The molecule also registered a composite z-score in [2] of -0.194.
On to `COC(=O)[C@@]1(Cc2ccc(OC)cc2)[C@H]2c3cc(C(=O)N(C)C)n(CCSCCO)c3C[C@H]2CN1C(=O)c1ccccc1`, for which the z-score in assay [1] is -0.641 (inactive); in assay [3] it was 2.02 (inactive); in assay [4] it was 0.0187 (inactive); in [5], 0.453 (inactive); in assay [6], 0.641 (inactive); in assay [7] it was -0.368. Moreover, the z-score in assay [8] is 0.393 (inactive); in [9], 0.978 (inactive); in assay [10] it was -0.24. Further, the composite z-score in assay [2] was 0.0391.
With `C=CCN1Cc2ccccc2C[C@@]2(COC(c3ccc(OCCCO)cc3)=N2)C1=O`, the z-score in assay [1] was 0.754 (inactive); in assay [3], 22.7 (active); in [4], 5.46 (inactive); in assay [5], 5.11 (inactive); in assay [6], 0.985 (inactive); in [7], -0.14. Also, the z-score was -5.73 (inactive) in assay [8], -1.35 (inactive) in assay [9] and -3.28 in assay [10]. The same molecule registered a composite z-score in [2] of 0.121.
Turning to `CC(C)(C)OC(=O)CC[C@@]1(C(N)=O)N=C(c2ccc(OCCCO)cc2)O[C@@H]1c1ccccc1N=[N+]=[N-]`, the z-score in [1] is 1.3 (inactive); in assay [3], 30.8 (active); in assay [4], 31.3 (active); in assay [5], 2.05 (inactive); in assay [6], 2.73 (inactive); in [7], -0.207. The z-score is 1.57 (inactive) in assay [8], -0.154 (inactive) in assay [9] and -1.44 in [10]. The composite z-score in assay [2] was 0.224.
Take `O=C1O[C@H](c2ccccc2)[C@H](c2ccccc2)N2[C@H]1[C@@H](C(=O)N1CCCCCCC1)[C@]1(C(=O)Nc3ccc(C#CC4=CCCCC4)cc31)[C@H]2c1ccc(O)cc1`: the z-score in assay [1] was -0.306 (inactive); in [3] it was 0.123 (inactive); in assay [4], -0.131 (inactive); in [5] it was 0.0311 (inactive); in assay [6] it was 0.482 (inactive); in [7], -0.0408. Moreover, the z-score in [8] is 0.855 (inactive); in [9] it was 0.494 (inactive); in assay [10] it was 0.322. Besides, the composite z-score in assay [2] came out at 3.07.
In the case of `COC(=O)c1nc2oc1CC[C@@H](CO)NC(=O)N(C)Cc1cn(nn1)C[C@H](Cc1ccccc1)NC2=O`, the z-score was 2.75 (inactive) in assay [1]; 1.53 (inactive) in [3]; 0.394 (inactive) in assay [4]; 0.864 (inactive) in assay [5]; 0.0148 (inactive) in assay [6]; 0.225 in assay [7]. The z-score was -0.454 (inactive) in assay [8], 0.917 (inactive) in [9] and 0.398 in [10]. In addition, in assay [2], the composite z-score was -0.145.
For the molecule `O=C1OCC=C[C@H]2OC34C=CCN(Cc5ccccc5)C(=O)[C@H]3N(CCCO)C(=O)[C@@H]4[C@@H]12` (stereo not given in full), the z-score is 2.57 (inactive) in assay [1]; 0.599 (inactive) in [3]; -1 (inactive) in [4]; 1.01 (inactive) in [5]; -1.05 (inactive) in assay [6]; 0.833 in assay [7]. The z-score in assay [8] was -0.548 (inactive); in assay [9], -1.29 (inactive); in assay [10] it was -1.17. The molecule also displayed a composite z-score in assay [2] of 1.27.
Consider `[N-]=[N+]=NCc1ccccc1[C@@H]1OC(c2ccc(OCCCO)cc2)=N[C@]1(Cc1ccccc1N=[N+]=[N-])C(N)=O`, for which the z-score was -0.386 (inactive) in assay [1]; 20.5 (active) in [3]; 2.68 (inactive) in [4]; 1.5 (inactive) in [5]; 0.54 (inactive) in [6]; -0.0826 in assay [7]. In addition, the z-score in assay [8] was -1.07 (inactive); in assay [9], -0.527 (inactive); in [10], 0.12. The composite z-score in assay [2] is 0.636.
As for `O=[N+]([O-])c1ccc(C[n+]2ccc(CCCO)cc2)o1`, the z-score in assay [1] is -0.934 (inactive); in assay [3], 1.21 (inactive); in [4], 0.331 (inactive); in [5], 0.616 (inactive); in [6], 0.377 (inactive); in assay [7] it was 0.437. Further, the z-score in assay [8] is 0.00328 (inactive); in [9], -3.09 (inactive); in [10] it was -0.4. The molecule further yielded a composite z-score in [2] of -0.0162.
Turning to `C[C@H]1C2[C@H](Cc3ccccc3)NC(=O)[C@]23C(=O)N[C@H](Cc2ccccc2)C(=O)N[C@H](Cc2ccccc2)C(=O)NC/C=C/CCC/C=C/C3[C@@H]2O[C@]12C` (stereo not given in full), the z-score in assay [1] was 0.655 (inactive); in assay [3], 1.75 (inactive); in assay [4], 0.452 (inactive); in assay [5], 0.601 (inactive); in [6] it was 0.794 (inactive); in [7] it was 0.282. In addition, the z-score in [8] is 0.563 (inactive); in assay [9], -0.312 (inactive); in assay [10], 0.875. In addition, the composite z-score in assay [2] is -0.19.
